The values that follow come from PubChem BioAssay.

A word on the inhibition: it is the change of the read-out against control, counted positive when it falls.

The list shows a part of the results. Values without a mark were called inactive. Active and inactive are the calls of the source.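 The calls were made as follows, unless noted: active = mean inhibition over three repeats above a set limit taken from the earlier primary screen (cut at about 38% in these data); inactive = the rest.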

Sequence of COUP transcription factor 2 (Homo sapiens) (P24468 whole entry, looked up): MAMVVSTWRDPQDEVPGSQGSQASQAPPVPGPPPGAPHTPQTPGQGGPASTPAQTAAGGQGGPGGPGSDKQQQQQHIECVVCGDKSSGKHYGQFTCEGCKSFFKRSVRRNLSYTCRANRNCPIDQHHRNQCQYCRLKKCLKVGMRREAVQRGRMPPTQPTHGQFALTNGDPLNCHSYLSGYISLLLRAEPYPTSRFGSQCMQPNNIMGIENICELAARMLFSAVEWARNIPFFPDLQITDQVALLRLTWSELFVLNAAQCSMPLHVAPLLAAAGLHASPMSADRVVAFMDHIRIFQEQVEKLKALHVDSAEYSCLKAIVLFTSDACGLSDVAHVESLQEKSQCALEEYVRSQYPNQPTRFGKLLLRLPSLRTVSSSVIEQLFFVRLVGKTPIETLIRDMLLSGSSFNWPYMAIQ

Test system in one test: not listed separately
The test can be described thus: VP16-driven transactivation reporter suppression – cell-based, luminescence, HEK293, counter-screen for COUP-TFII antagonist project (AID 687007; in the data active = inhibition above about 13%). The conditions noted are these: HEK293 Gal4-VP16 luciferase reporter, at 8.5 µM, stronger effect = higher value.
With `COc1ccc(Nc2ncnc3ccc(Br)cc23)c(OC)c1`, the inhibition was 7.13%.

With `CC(C)(C)c1ccc(Oc2ccc(N)cc2)cc1`, the inhibition is 91.8% (active).

Turning to `C=CCn1c(C)cc(C2=NNC(=NCC)SC2)c1C`, the inhibition is 82% (active).

As for `Cc1ccsc1C(=O)OCC(=O)c1cc(C)n(CC2CCCO2)c1C` (centres undefined), the inhibition is 78.4% (active).

Take `Cc1ccc(C)c(S(=O)(=O)N2CCN(c3ncnc4sccc34)CC2)c1`: the inhibition was 20.1% (active).

`CC(=O)N1CCCc2cc(S(=O)(=O)N3CCCC(C(=O)N4CCN(c5cccc(Cl)c5)CC4)C3)ccc21` (centres undefined): the inhibition is 4.48%.

Regarding `OCCCNc1nccc(-c2cc(Nc3cccc(Cl)c3)ncn2)n1`, the inhibition was 6.3%.

The next test addresses COUP transcription factor 2 (Homo sapiens) (UniProt P24468). Briefly: retest of COUP-TFII reporter suppressors – cell-based, luciferase reporter, HEK293, triplicate, confirmation (AID 687008).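 Also: 100% = cells given the luciferase reporter alone without the COUP-TF2 vector.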 The conditions noted are these: HEK293 NGFI-A luciferase reporter, luminescence; at 8.5 µM; stronger effect = higher value.
Consider `COc1ccc(Nc2ncnc3ccc(Br)cc23)c(OC)c1`, for which the inhibition is 11.9%.

In the case of `CC(C)(C)c1ccc(Oc2ccc(N)cc2)cc1`, the inhibition is 101% (active).

In the case of `C=CCn1c(C)cc(C2=NNC(=NCC)SC2)c1C`, the inhibition was 105% (active).

`Cc1ccsc1C(=O)OCC(=O)c1cc(C)n(CC2CCCO2)c1C` (centres undefined): the inhibition was 97.7% (active).

Turning to `Cc1ccc(C)c(S(=O)(=O)N2CCN(c3ncnc4sccc34)CC2)c1`, the inhibition is 49.9% (active).

Take `CC(=O)N1CCCc2cc(S(=O)(=O)N3CCCC(C(=O)N4CCN(c5cccc(Cl)c5)CC4)C3)ccc21` (centres undefined): the inhibition is 60.1% (active).

In the case of `OCCCNc1nccc(-c2cc(Nc3cccc(Cl)c3)ncn2)n1`, the inhibition was 31.2%.
